Assay results as given in PubChem BioAssay.
Records with an inconclusive call do not appear. Active and inactive are the calls of the source. Rule as the data show it, unless noted: active = inhibition above about 30%; inactive = the rest.

What was measured:
[1] = SK-BR-3 cell growth inhibitors, pilot screen, 24 h, human (AID 572;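 active = viability at or below 10% of carrier control in both of two separate runs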;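 also: compound exposure lasted between 18 and 24 h rather than exactly 24 h; 100% = carrier-treated control wells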); conditions: SK-BR-3 viability, CellTiter-Glo luminescence, at 10 µM, stronger effect = lower value
[2] = HUVEC growth inhibition – cell-based, human, primary screen (AID 575;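 active = viability at or below 30% in both replicate assays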;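 also: 100% = median of untreated cell wells with 0.1% DMSO on each plate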); conditions: HUVEC proliferation, CellTiter-Glo luminescence, 72 h; at 10 µM; stronger effect = lower value
[3] = growth inhibitors of H69AR lung tumor, primary screen, human, duplicate replicates (AID 580;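 active = viability at or under a set limit in both replicates, limit being median viability minus 3 SD, cut at about 48% in these data, passing the limit was not always enough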;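 also: 100% = mean luminescence of untreated wells and 0% = no signal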); conditions: H69AR lung tumor cells viability, ATP luminescence, 72 h; at 10 µM; stronger effect = lower value
[4] = reversal of MRP1-mediated doxorubicin resistance, pilot screen, H69AR cells, doxorubicin co-treatment (AID 601;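 active = viability loss from added drug above about 55%, and viability with drug at most 40%, in both replicates, limit read from the data, passing the limit was not always enough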); conditions: CellTiter-Glo, 72 h, at 10 µM; for differential viability (reversal): stronger effect = higher value
[5] = 384-well plate pilot, post-Golgi transport modulator project, inhibition of yeast transport mutant growth (AID 636; in the data active = inhibition above about 31%); conditions: absorbance 615 nm, about 18 h, stronger effect = higher value
[6] = growth suppression of yeast trafficking mutant, preliminary HTS, modulators of trafficking downstream of Golgi apparatus project, 1536-format plate, OD 615 nm (AID 637); conditions: yeast transport mutant growth, absorbance 615 nm, 18 h; stronger effect = higher value
[7] = OD615 S. cerevisiae growth inhibition, permissive medium, pilot counter-assay, permissive growth control for S. cerevisiae lifespan shortening project (AID 705;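 active = growth inhibition above 25% in both replicates, a cutoff set 3 SD above the mean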); conditions: OD615, 24 h, at 10 µM, stronger effect = higher value
[8] = Restrictive medium S. cerevisiae growth inhibition, OD615, pilot screen of yeast lifespan reduction project, restrictive growth control (AID 706;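 active = growth inhibition above a set limit, 3 SD over mean compound inhibition, in both replicates, cut at about 43% in these data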;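 also: modified DeaD lifespan yeast strain shifted to restrictive glucose medium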); conditions: OD615, 48 h, at 10 µM, stronger effect = higher value
[9] = viability gain of MRP-1-high H69AR cells under doxorubicin, pilot screen, MRP-1 activator project, CellTiter-Glo, duplicate (AID 807;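 active = viability increase at or above a cutoff of the median across tested compounds plus 3 SD, cut at about 8.5% in these data, passing the limit was not always enough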;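 also: compound pretreatment 18-22 h then 72 h combined with doxorubicin; 0% = doxorubicin alone and 100% = vehicle without doxorubicin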); conditions: H69AR viability with doxorubicin, CellTiter-Glo luminescence; at 10 µM; stronger effect = higher value
[10] = growth suppression of beta-catenin knockout HCT116, pilot screen, human colon tumor cells (AID 823;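 active = cell viability at or below a set limit in both duplicate runs, the limit being the all-compound median minus 4 SD, cut at about 23% in these data, passing the limit was not always enough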;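 also: 0% = wells killed by 20 µM Hyamine and 100% = untreated DMSO cell wells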); conditions: CellTiter-Glo, 60 h, at 10 µM, stronger effect = lower value
[11] = growth suppression of PTEN-deleted HCT116, pilot screen, cell-based, HCT116 clonal line, CellTiter-Glo (AID 824;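 active = viability at or below 27.92% in each of two runs, the all-compound median minus 4 SD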;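 also: 0% = 20 µM Hyamine control and 100% = vehicle cell control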); conditions: 60 h, at 10 µM, stronger effect = lower value
[12] = inhibitors of the yeast RAM network, pilot screen, dse1pr::URA3 reporter, 5-FOA selection (AID 869;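 active = inhibition over a set limit, the all-compound mean plus 3 SD, in both replicate runs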;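 also: 0% = DMSO wells with no growth and 100% = 10 µM 1-NA-PP1 with full growth; RAM network block rescues cells from 5-FOA so hits raise OD615 growth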); conditions: S. cerevisiae dse1pr::URA3 5-FOA growth, OD615, 2 d; at 10 µM; stronger effect = higher value; strain carries analog-sensitive mutant Cbk1 kinase
[13] = RAM signaling pathway blockade in yeast – S. cerevisiae, Pdr1DBD-CYC8 efflux-inhibited sensitized strain, primary screen (AID 1298;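 active = RAM network inhibition above 8.4% in each of two replicates, 3 SD over the compound average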;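 also: 0% = DMSO untreated cells without growth and 100% = 10 µM 1-NA-PP1 full growth; higher means more yeast growth rescued from 5-FOA killing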); conditions: S. cerevisiae cbk1-as DSE1-URA3 strain, 5-FOA growth OD615, 2 d; at 50 µM; stronger effect = higher value
[14] = H69AR cells + 2 uM doxorubicin, measured here: viability with 2 uM doxorubicin, stronger effect = lower value
[15] = H69AR cells, compound alone cytotoxicity

| SMILES | viability [1] | viability [2] | viability [3] | differential viability (reversal) ([4]; H69AR cells + 2 uM doxorubicin) | viability [4, 14] [%] | viability [4, 15] [%] | inhibition [5] | inhibition [6] | growth inhibition [7] | growth inhibition [8] | viability increase [9] | viability [10] | viability [11] | inhibition [12] | RAM network inhibition [13] |
| --- | --- | --- | --- | --- | --- | --- | --- | --- | --- | --- | --- | --- | --- | --- | --- |
| COC(=O)c1cc(-c2ccccc2)sc1NC(=O)c1cc(C)on1 | 121% (inactive) | 96.6% (inactive) | 95.9% (inactive) | 5.14% (inactive) | 90.8 | 95.9 | -4.38% (inactive) | -6.45% (inactive) | -0.31% (inactive) | -11.1% (inactive) | -2.24% (inactive) | 93.7% (inactive) | 84.2% (inactive) | 1.4% (inactive) | 2.94% (inactive) |
| O=C(CCC(=O)OCC(=O)c1ccccc1)NC1CCCCC1 | 68% (inactive) | 108% (inactive) | 101% (inactive) | 14.9% (inactive) | 86.1 | 101 | -7.33% (inactive) | -5.82% (inactive) | -6.58% (inactive) | -5.45% (inactive) | -0.49% (inactive) | 93.6% (inactive) | 95.6% (inactive) | -0.295% (inactive) | 5.37% (inactive) |
| CCOC(=O)N1CCN(C(=O)CN(C2CCCCC2)S(=O)(=O)c2ccc(F)cc2)CC1 | 113% (inactive) | 97.3% (inactive) | 97.7% (inactive) | 5.98% (inactive) | 91.7 | 97.7 | -6% (inactive) | -4.36% (inactive) | -7.17% (inactive) | -5.59% (inactive) | 0.22% (inactive) | 99.8% (inactive) | 103% (inactive) | -0.815% (inactive) | 6.62% (inactive) |
| Cc1ccc(-c2cc(C(F)F)n3ncc(C(=O)N4CCN(c5ccccn5)CC4)c3n2)cc1 | 99.5% (inactive) | 49.2% (inactive) |  | 3.75% (inactive) | 52.2 | 56 | -6.4% (inactive) | 6.5% (inactive) | -6.85% (inactive) | 4.28% (inactive) | -5.43% (inactive) | 54.3% (inactive) | 55.4% (inactive) | -1.01% (inactive) | 6.29% (inactive) |
| Brc1ccc2ncnc(Nc3ccc(N4CCOCC4)cc3)c2c1 | 86% (inactive) |  | 77.8% (inactive) | -14.1% (inactive) | 91.9 | 77.8 | -2.27% (inactive) | -4.36% (inactive) | -5.24% (inactive) | 11% (inactive) | -6.53% (inactive) | 81.9% (inactive) | 72.9% (inactive) | 1.01% (inactive) | 3.74% (inactive) |
| Cc1cc(NC(=O)CS(=O)(=O)c2cn(Cc3ccccc3Cl)c3ccccc23)no1 | 92% (inactive) | 79.2% (inactive) | 92.1% (inactive) | 11.1% (inactive) | 81 | 92.1 | -5.2% (inactive) | 5.82% (inactive) | -4.35% (inactive) | -0.555% (inactive) | -2.24% (inactive) |  | 47.8% (inactive) | 2.17% (inactive) | 3.11% (inactive) |
| CCCn1c(=O)c(C(=O)NCc2ccccn2)c(O)c2ccccc21 | 78% (inactive) | 101% (inactive) |  | -12% (inactive) | 69.6 | 57.5 | 2.27% (inactive) | 13.6% (inactive) | 4.69% (inactive) | 12.5% (inactive) | 1.19% (inactive) | 87.4% (inactive) | 104% (inactive) | -1.17% (inactive) | -1.94% (inactive) |
| CCc1c(C)n([O-])c2c([n+]1=O)CCC2 | 104% (inactive) | 89.2% (inactive) | 103% (inactive) | 5.73% (inactive) | 97 | 103 | -5.54% (inactive) | -2.62% (inactive) | -8.65% (inactive) | -5.88% (inactive) | -0.78% (inactive) | 99.4% (inactive) | 102% (inactive) | 0.88% (inactive) | 3.44% (inactive) |
| O=C(Nc1cnccn1)c1cccs1 | 115% (inactive) | 106% (inactive) | 99% (inactive) | 7.32% (inactive) | 91.7 | 99 | -10.8% (inactive) | 1.77% (inactive) | -10.4% (inactive) | 1.52% (inactive) | -2.25% (inactive) |  | 94.2% (inactive) | 0.89% (inactive) | 7.21% (inactive) |
| CCOC(=O)c1cc(NC(=O)SCC(=O)O)c(C)nc1C | 82% (inactive) | 123% (inactive) | 88.1% (inactive) | 2.72% (inactive) | 85.4 | 88.1 | 2.34% (inactive) | -1.64% (inactive) | 0.31% (inactive) | 0.73% (inactive) | 2.31% (inactive) | 96.1% (inactive) | 101% (inactive) | 0.56% (inactive) | 0.38% (inactive) |
| Cc1ccc(N2C(=O)c3oc4ccccc4c(=O)c3C2c2cccc(O)c2)nc1 (stereo unspecified) | 102% (inactive) | 59.1% (inactive) | 91.8% (inactive) | -11.7% (inactive) | 103 | 91.8 | 0.9% (inactive) | 2.17% (inactive) | -6.7% (inactive) | -3.53% (inactive) | 1.12% (inactive) | 73.1% (inactive) | 71.7% (inactive) | 3.22% (inactive) | 7.27% (inactive) |
| COc1cc(-c2nc(-c3ccncc3)no2)cc(OC)c1OC | 100% (inactive) | 101% (inactive) | 89.1% (inactive) | 1.12% (inactive) | 88 | 89.1 | -5.87% (inactive) | -2.18% (inactive) | -1.17% (inactive) | 11.1% (inactive) | -2.77% (inactive) | 103% (inactive) | 99.3% (inactive) | 2.17% (inactive) | 3.72% (inactive) |
| Cn1c(C(=O)Nc2ccc3c(c2)OCO3)cc2c(=O)n(C)c3ccccc3c21 | 73% (inactive) | 72.6% (inactive) | 34.2% (active) | 7.56% (inactive) | 26.6 | 34.2 | -2.18% (inactive) | 2% (inactive) | -4.94% (inactive) | -3.57% (inactive) | -2.91% (inactive) | 92.4% (inactive) | 91.5% (inactive) | 3.22% (inactive) | 4.86% (inactive) |
| Cc1ccc(C)n1-c1ccc(N2CCOCC2)cc1 | 104% (inactive) | 86.4% (inactive) | 77.9% (inactive) | -15.4% (inactive) | 93.4 | 77.9 | -6.35% (inactive) | -3.33% (inactive) | -10.4% (inactive) | -9.78% (inactive) | -7.18% (inactive) | 8.5% (active) | 8.6% (active) | 3.15% (inactive) | 7.34% (inactive) |
| Clc1cccc(-c2nnc(-c3ccccc3)o2)c1 | 57% (inactive) | 78.7% (inactive) | 76.7% (inactive) | -4.06% (inactive) | 80.7 | 76.7 | -8.92% (inactive) | 0.82% (inactive) | 8.84% (inactive) | 3.85% (inactive) | -6.09% (inactive) | 4.61% (active) | 21.4% (active) | 1.33% (inactive) | 0.25% (inactive) |
| O=C(CCCn1c(=O)[nH]c2ccsc2c1=O)N1CCN(c2ccccn2)CC1 | 89% (inactive) | 99.5% (inactive) | 101% (inactive) | 6.23% (inactive) | 94.5 | 101 | -6.4% (inactive) | -0.18% (inactive) | -0.715% (inactive) | 2.48% (inactive) | -4.76% (inactive) | 100% (inactive) |  | 2.25% (inactive) | 4.21% (inactive) |
| CCc1ccc(C(=O)NC2CCCCC2)s1 | 68% (inactive) | 94.7% (inactive) | 109% (inactive) | 17.8% (inactive) | 90.7 | 109 | -3.01% (inactive) | 0.81% (inactive) | -14.4% (inactive) | 3.24% (inactive) | -0.13% (inactive) | 91.8% (inactive) |  | -0.215% (inactive) | 4.77% (inactive) |
| COC(=O)c1cc(=O)n(Cc2ccc3c(c2)OCO3)c(=Nc2ccccc2)s1 | 90% (inactive) |  |  | -4.97% (inactive) | 43.1 | 38.1 | -5.2% (inactive) | 4.43% (inactive) | 4.22% (inactive) | -1% (inactive) | -5.95% (inactive) | 71.1% (inactive) | 73.3% (inactive) | 3.41% (inactive) | 5.96% (inactive) |
